# Screening results from PubChem BioAssay.
# MazF activator – MazEF (E. coli) toxin RNase activation; P0AE70; FAM/BHQ RNA-DNA oligo cleavage fluorescence, 5 h; activation, % at 20 µM; 350,000 tested, 0.32% active; AID 504720; in the data active means activation above about 50%
# TcdB inh – TcdB glycohydrolase inhibition. P18177. 350,000 tested, 0.24% active. AID 652162. TcdB glycohydrolase enzymatic assay, plate reader. inhibition, % at 9.99 µM; in the data active means inhibition above about 10%
# Target sequence (P18177 whole entry, looked up): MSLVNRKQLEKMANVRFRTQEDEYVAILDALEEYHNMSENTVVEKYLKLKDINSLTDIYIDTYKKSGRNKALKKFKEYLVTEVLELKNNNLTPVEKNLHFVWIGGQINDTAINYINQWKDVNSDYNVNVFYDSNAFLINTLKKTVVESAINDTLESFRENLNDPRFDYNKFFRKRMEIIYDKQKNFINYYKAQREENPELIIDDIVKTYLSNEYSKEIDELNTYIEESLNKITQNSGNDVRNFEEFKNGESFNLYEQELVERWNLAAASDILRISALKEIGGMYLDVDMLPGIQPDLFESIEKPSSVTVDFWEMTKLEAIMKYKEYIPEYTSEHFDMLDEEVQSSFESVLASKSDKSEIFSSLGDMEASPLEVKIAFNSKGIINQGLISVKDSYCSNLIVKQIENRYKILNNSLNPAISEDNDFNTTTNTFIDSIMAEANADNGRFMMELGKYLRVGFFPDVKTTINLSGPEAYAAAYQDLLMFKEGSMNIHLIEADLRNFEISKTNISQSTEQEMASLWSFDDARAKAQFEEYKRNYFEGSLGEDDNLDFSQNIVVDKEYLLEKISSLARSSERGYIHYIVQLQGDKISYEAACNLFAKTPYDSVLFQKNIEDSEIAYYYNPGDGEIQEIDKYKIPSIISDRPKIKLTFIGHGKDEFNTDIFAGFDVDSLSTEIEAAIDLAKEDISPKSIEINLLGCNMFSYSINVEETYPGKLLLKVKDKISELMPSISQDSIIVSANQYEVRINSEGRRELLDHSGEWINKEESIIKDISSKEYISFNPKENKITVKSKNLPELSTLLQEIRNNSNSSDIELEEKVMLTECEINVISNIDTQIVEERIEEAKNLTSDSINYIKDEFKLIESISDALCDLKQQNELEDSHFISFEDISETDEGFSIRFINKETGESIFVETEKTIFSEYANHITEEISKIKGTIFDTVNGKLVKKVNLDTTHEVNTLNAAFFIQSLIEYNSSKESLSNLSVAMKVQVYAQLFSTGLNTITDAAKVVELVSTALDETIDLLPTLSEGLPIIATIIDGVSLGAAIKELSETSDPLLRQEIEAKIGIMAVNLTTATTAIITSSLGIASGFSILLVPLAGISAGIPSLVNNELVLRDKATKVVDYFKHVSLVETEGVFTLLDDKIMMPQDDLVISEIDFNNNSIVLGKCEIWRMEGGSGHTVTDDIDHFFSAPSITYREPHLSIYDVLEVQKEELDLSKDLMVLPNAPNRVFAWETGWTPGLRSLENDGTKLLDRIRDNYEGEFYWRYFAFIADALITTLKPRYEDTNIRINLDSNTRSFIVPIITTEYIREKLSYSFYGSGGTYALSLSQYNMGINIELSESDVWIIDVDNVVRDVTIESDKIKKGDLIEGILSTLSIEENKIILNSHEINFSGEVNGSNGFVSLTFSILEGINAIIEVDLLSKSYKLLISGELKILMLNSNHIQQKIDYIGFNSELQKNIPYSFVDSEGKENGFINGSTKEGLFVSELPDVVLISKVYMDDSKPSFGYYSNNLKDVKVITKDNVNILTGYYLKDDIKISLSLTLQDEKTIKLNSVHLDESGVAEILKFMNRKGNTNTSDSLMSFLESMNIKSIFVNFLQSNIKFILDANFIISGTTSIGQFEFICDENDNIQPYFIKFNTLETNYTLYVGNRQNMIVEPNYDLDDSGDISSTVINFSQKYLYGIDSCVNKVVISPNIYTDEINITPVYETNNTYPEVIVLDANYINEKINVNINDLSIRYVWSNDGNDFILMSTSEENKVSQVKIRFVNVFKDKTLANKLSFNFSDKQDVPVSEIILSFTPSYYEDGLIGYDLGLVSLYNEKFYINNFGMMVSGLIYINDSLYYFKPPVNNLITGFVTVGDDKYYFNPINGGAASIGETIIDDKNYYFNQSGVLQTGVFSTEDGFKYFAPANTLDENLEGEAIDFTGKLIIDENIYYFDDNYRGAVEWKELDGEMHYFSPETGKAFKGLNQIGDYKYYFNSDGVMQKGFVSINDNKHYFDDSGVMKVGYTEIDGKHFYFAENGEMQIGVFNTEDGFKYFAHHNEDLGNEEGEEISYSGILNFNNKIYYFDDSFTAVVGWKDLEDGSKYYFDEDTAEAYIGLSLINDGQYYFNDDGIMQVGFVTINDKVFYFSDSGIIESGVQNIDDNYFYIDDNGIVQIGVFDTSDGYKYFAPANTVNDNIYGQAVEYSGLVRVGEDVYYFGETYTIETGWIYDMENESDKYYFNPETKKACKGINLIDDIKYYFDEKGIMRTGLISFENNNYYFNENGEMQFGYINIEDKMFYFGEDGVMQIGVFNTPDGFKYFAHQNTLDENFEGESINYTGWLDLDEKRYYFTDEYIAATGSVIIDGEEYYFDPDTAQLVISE
# Sa ugtP lethal – compounds lethal to S. aureus RN4220 ugtP deletion mutant. growth inhibition, % (test concentration not listed). 330,000 tested, 0.54% active. OD600 growth, 16 h. AID 1259309; in the data active means growth inhibition above about 68%;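 further: plate controls were untreated wells for no effect and antibiotic for full effect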
# PfHsp40 rescue – rescue of PfHsp40-mediated yeast toxicity | S. cerevisiae expressing PfHsp40, growth rescue, ATP luminescence | growth rescue, % at 12.5 µM | 340,000 tested, 0.68% active | AID 504582; in the data active means growth rescue above about 28%, passing the limit was not always enough;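 further: yeast W303a lacking pdr1 and pdr3 grown in galactose medium; growth measured after three days at 30 °C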
# Mtb hypoxia inh – reduces hypoxia-regulated biosensor signal in M. tuberculosis; 300,000 tested, 0.1% active; fluorescence inhibition, % (no concentration beside the values); M. tuberculosis hypoxia-regulated fluorescent reporter, fluorescence; in the data active means fluorescence inhibition mostly above about 23%, no sharp cut-off; inactive means mostly below about 17%
# Sa RN4220 lethal – S. aureus RN4220 growth inhibition. OD600, 16 h. inhibition, % (no concentration beside the values). 330,000 tested, 0.33% active; in the data active means inhibition above about 85%;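 further: plate controls were untreated cells for no effect and reference antibiotic for full effect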
# Numbers without * were called inactive; ? = inconclusive; / = no result given. This is a sample that favours compounds with a hit; in the whole collection about 1.3% have one here.
SMILES,MazF activator,TcdB inh,Sa ugtP lethal,PfHsp40 rescue,Mtb hypoxia inh,Sa RN4220 lethal
c1ccc(-c2n[nH]c(-c3ccccc3)c2-c2nc3ccccc3[nH]2)cc1,9.9,/,5.8,30.0*,4.4,-1.0
COc1cc(/C=N/n2c(-c3ccccc3)n[nH]c2=S)ccc1O,2.1,18.3*,/,1.5,/,/
CCOC(=O)c1sc(-c2ccc(Cl)cc2Cl)nc1O,-25.0,-0.8,32.3,60.4*,2.6,64.9
Cc1ccc(S(=O)(=O)NCC2CCC(C(=O)NCc3ccc4c(c3)OCO4)CC2)cc1 (configuration not stated),-1.7,-1.6,3.0,-0.3,10.5,2.2
O=C(C=Cc1ccccc1)c1ccccc1,/,/,2.8,/,/,21.5
Cc1cc(C(=O)N/N=C/c2cc(Br)cc([N+](=O)[O-])c2O)c2ccccc2n1,6.0,/,/,184.1*,/,/
CCOc1ccccc1NC(=O)CC1Nc2cc(C)c(C)cc2NC1=O (configuration not stated),12.3,/,-5.1,49.3*,3.8,-1.7
CC(=O)N(C)C[C@H]1Oc2ncc(C#CC(C)(C)O)cc2C(=O)N([C@@H](C)CO)C[C@@H]1C,/,0.4,/,/,/,/
Cn1c(/C(C#N)=C(\O)COc2ccc3ccccc3c2)nc2ccccc21,173.7*,0.4,-9.7,1.0,2.1,-14.5
Cc1ccc(C2(c3ccc(C)cc3)CC2C(=O)Nc2ccc([N+](=O)[O-])cc2O)cc1 (configuration not stated),-2.8,/,99.6*,273.3*,0.5,100.5*
CCOc1ccc(Cc2c(Cl)nc(N)nc2Cl)cc1,-5.7,/,-1.9,0.3,-7.2,-1.5
c1ccc(CC2CN=C(Nc3ccccc3)N2CC2CCCCCC2)cc1 (configuration not stated),/,/,-27.9,/,13.5,2.5
CCN1C(=O)C(=C2C=Cc3cc(C)ccc3N2CC)OC1=S,/,/,-5.8,/,23.1,4.1
COc1ccc(C(C)=NNC(=O)c2ccc3c(c2)OCO3)cc1OC,/,/,6.5,/,-4.7,3.6
COc1ccccc1CNC(=O)CCNC(=O)N1CC(=O)Nc2ccccc21,1.0,-1.0,-0.2,-0.8,8.5,3.4
CCOC(=O)/C(=C/C=C1\Sc2cc(C)c(C)cc2N1CC)C(C)=O,-373.0,0.4,7.7,0.6,-56.0,12.9
CCOC(=O)[C@@H]1[C@H]2COc3ccccc3[C@@H]2N2C(=O)N(c3ccc(C(F)(F)F)cc3)C(=O)[C@@]12C,9.1,0.5,/,0.7,/,/
Nc1nnc(CCS(=O)(=O)c2cc(Cl)ccc2Cl)s1,-0.9,/,-3.1,-0.7,-2.2,-4.9
CCc1ccc(OCC(O)CN2CCC(CN3C(=O)c4cccc5cccc(c45)C3=O)CC2)cc1 (configuration not stated),-17.8,/,85.4*,-0.1,-10.0,80.4
COc1cccc2cc(-c3nc(-c4cccs4)cs3)c(=O)oc12,99.0*,/,-9.6,1.0,13.4,4.1
CC(=O)Nn1cc2c(c1-c1ccccc1)c(=O)n(C)c(=O)n2C,1.3,/,0.0,-1.4,0.3,3.5
C[C@@H]1CN([C@@H](C)CO)C(=O)Cc2cc(NC(=O)Nc3ccc(F)cc3)ccc2O[C@@H]1CN(C)Cc1ccc(Oc2ccccc2)cc1,/,0.5,/,/,/,/
O=C(/C=C/c1cccs1)NC(=S)NNC(=O)c1ccccc1O,3.6,1.3,4.9,/,4.6,45.6
C[C@H](CO)N1C[C@H](C)[C@@H](CN(C)CC2CC2)OCCCC[C@H](C)Oc2ccc(NC(=O)Nc3ccc(F)cc3)cc2C1=O,/,-0.7,/,/,/,/
COc1cccc(-c2cnc3c(c2)C(=O)N([C@@H](C)CO)C[C@@H](C)[C@@H](CN(C)C(=O)CN(C)C)O3)c1,/,-2.9,/,/,/,/
SMILES,MazF activator,TcdB inh,Sa ugtP lethal,PfHsp40 rescue,Mtb hypoxia inh,Sa RN4220 lethal
COc1ccc(OCCn2cc(/C=C(\C#N)C(=O)NCc3ccco3)c3ccccc32)cc1,8.8,-0.3,11.1,-2.5,3.6,3.5
C[C@@H]1CN([C@H](C)CO)C(=O)Cc2cc(NS(=O)(=O)c3ccc(F)cc3)ccc2O[C@@H]1CN(C)S(=O)(=O)c1cn(C)cn1,/,1.2,/,/,/,/
COC(=O)C1CN(C#N)N(c2ccc(Cl)cc2)C12c1ccccc1-c1ccccc12 (configuration not stated),-11.3,0.3,96.4*,4.3,10.9,90.0*
COc1ccc(C(=O)CC(=O)C(=O)Nc2cccc(F)c2)cc1,17.4,1.0,8.2,39.2*,8.5,14.8
CN(C)c1ccc(C(C[N+](=O)[O-])c2c(N)n(C)c(=O)n(C)c2=O)c(F)c1C#N (configuration not stated),-9.8,3.0,-9.7,140.2*,15.6,4.1
C[C@@H]1CCCCO[C@H](CN(C)C(=O)C2CCCCC2)[C@@H](C)CN([C@@H](C)CO)C(=O)c2cc(NC(=O)Nc3ccc(F)cc3)ccc2O1,/,0.6,/,/,/,/
Cc1cc(C=C2C(=O)c3ccccc3C2=O)c(C)n1-c1cccc(C(=O)O)c1,-6.7,1.9,-18.0,-0.9,1.8,8.3
O=C(O)CSc1nc(-c2ccc(Cl)cc2)nc2c1oc1ccccc12,-4.5,0.3,34.3,348.3*,-2.1,23.3
O=C(CC(=O)NN=Cc1ccccc1)NCc1ccccc1,/,/,-2.8,/,12.3,1.0
CC(=NCCO)c1c(O)n(C2CCCCC2)c(=O)[nH]c1=O,1.7,/,-3.2,-0.2,4.8,0.6
N/C(=N\OC(=O)c1cccc2ccccc12)c1cccc([N+](=O)[O-])c1,55.2*,/,/,0.0,/,/
C[C@H](CO)N1C[C@H](C)[C@@H](CN(C)S(=O)(=O)c2ccc(Cl)cc2)OCCCC[C@H](C)Oc2ccc(NS(=O)(=O)c3cccs3)cc2C1=O,/,0.3,/,/,/,/
CCc1csc(N2[C@@H](C#N)[C@@H](c3ccccc3-c3cccc(F)c3)[C@@H]2CO)n1,/,-1.7,/,/,/,/
O=C(/C=C/c1ccc(O)cc1)c1ccccc1,-5.0,15.2*,2.2,1.5,/,8.9
COCC(=O)N1CC(=O)N2[C@@H](CO)[C@@H](c3ccc(C#CC4CCCC4)cc3)[C@@H]2C1,/,-0.9,/,/,/,/
O=C(C=Cc1ccco1)c1cc(Cl)ccc1O,6.0,0.1,1.8,-1.4,6.1,9.9
O=C(Nc1nc(-c2ccc(Cl)s2)cs1)c1cccs1,22.0,/,98.9*,?,6.6,54.3
CCC(=O)Nc1ccc2c(c1)OC[C@@H](C)N(C(=O)C1CC1)C[C@@H](C)[C@H](OC)CN(C)C2=O,/,0.7,/,/,/,/
COc1ccc(NC(=O)/C(Cl)=C(/Cl)S(=O)(=O)Cc2ccc(C)cc2)cn1,9.7,/,98.4*,343.3*,/,37.3
COCc1nnc(NC(=O)c2ccc(S(=O)(=O)N3CCCc4ccccc43)cc2)o1,5.5,0.6,9.1,-0.8,-9.3,29.0
CCCn1c(=O)c(C(=O)NCCc2ccc(OC)c(OC)c2)c(O)c2ccccc21,-25.2,0.5,-3.4,191.8*,8.2,6.2
Cc1ccc(SCCC(=O)N/N=C/c2cccnc2)cc1,-11.7,10.3*,/,1.5,/,/
ON=Cc1cccn1-c1ccc(O)cc1,/,/,-4.8,/,-7.2,3.1
CC/C(=N/Nc1cccc(C)c1)c1cnnc(SC)n1,287.4*,/,/,-0.4,/,/
O=C1c2cccc3cccc(c23)C(=O)N1CC1CCN(CC(O)COc2ccc3ccccc3c2)CC1 (configuration not stated),-33.8,1.7,14.2,-0.9,9.6,58.7
C=CCOc1ccc(/C=N/NC(=O)CC(=O)NC2CCCCC2)cc1,514.2*,0.0,/,-0.8,/,/
O=C(NN=Cc1ccc([N+](=O)[O-])o1)c1cn2ccc3ccccc3c2n1,/,/,100.5*,/,11.4,52.8
O=C(c1cccc(F)c1)N1CCN(C2CCCCC2)CC1,-2.7,1.2,8.4,53.5*,17.4,2.9
